Common to all, as to test: log2 fold change, soluble protein after heating vs DMSO (PISA); higher = thermal stabilisation; K562 lysate, 10 uM; active = over 0.2 and 3.5 SD of the protein, either way, in both replicates (recomputed)
Compound in test [1]: NCC(=O)Nc1ccc(-n2nc(C(F)(F)F)cc2-c2ccc3c(ccc4ccccc43)c2)cc1
In outline:
(§1)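 Soluble protein was defined as the supernatant remaining after 21,000xg for 90 min, following pooling of heated aliquots and adjustment to 0.5% NP-40 at 4°C. Before that, crude K562 extract at 1 mg/mL protein in PBS pH 7.4 with 1 mM MgCl2 was treated with 10 μM compound for 30 min and heated for 3 min across 48°C-58°C. Quantification used TMTpro 16plex LC-MS/MS with channel sums equalised, and values are log-two fold changes in thermal stability relative to solvent controls from duplicates.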

Compound in another test: O=C(CCCCCCC(=O)Nc1ccccc1)NO [vorinostat]
In outline:
as §1

Compound in a further test: O=C(O)c1ccc2c(c1)nc(Nc1cccc(Cl)c1)c1ccncc12 [silmitasertib]
Put shortly: as §1

Compound in test [2]: O=C1NC(=O)C(c2cnc3ccccn23)=C1c1cn2c3c(cc(F)cc13)CN(C(=O)N1CCCCC1)CC2
Put shortly:
as §1

Compound in a further test: c1cn2cc(-c3ccc4cn[nH]c4c3)nc(Nc3ccc(N4CCOCC4)cc3)c2n1 [entospletinib]
In outline:
as §1

About 8,800 targets were measured; listed, in parts, are those with a hit and a random draw of the rest. About 0.5% of all pairs of compound and target were hits. A number with no mark means an inactive call.

UniProt O75582, sequence (O75582 whole entry, looked up): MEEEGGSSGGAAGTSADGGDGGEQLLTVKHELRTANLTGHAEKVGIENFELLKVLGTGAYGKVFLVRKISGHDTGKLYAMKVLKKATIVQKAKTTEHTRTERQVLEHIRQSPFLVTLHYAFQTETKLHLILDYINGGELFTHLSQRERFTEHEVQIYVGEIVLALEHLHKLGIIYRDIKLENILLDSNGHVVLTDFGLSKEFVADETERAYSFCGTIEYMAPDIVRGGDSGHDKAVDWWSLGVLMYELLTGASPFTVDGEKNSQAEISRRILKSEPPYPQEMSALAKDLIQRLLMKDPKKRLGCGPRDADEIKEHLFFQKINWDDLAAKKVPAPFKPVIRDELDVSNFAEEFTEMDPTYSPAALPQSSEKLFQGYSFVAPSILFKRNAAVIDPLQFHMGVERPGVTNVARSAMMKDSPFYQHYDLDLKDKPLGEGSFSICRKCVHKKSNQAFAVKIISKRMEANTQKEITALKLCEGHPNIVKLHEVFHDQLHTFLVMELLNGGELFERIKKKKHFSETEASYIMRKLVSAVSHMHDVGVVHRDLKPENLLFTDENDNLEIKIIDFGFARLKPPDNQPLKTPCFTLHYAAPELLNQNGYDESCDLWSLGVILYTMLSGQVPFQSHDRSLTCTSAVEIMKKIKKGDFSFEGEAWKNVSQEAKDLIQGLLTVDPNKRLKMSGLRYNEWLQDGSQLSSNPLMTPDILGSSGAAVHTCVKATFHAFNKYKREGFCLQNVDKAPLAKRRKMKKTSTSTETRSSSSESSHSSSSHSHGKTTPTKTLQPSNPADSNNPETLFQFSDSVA
UniProt Q9Y3T6, sequence (Q9Y3T6 whole entry, looked up, one chain of several): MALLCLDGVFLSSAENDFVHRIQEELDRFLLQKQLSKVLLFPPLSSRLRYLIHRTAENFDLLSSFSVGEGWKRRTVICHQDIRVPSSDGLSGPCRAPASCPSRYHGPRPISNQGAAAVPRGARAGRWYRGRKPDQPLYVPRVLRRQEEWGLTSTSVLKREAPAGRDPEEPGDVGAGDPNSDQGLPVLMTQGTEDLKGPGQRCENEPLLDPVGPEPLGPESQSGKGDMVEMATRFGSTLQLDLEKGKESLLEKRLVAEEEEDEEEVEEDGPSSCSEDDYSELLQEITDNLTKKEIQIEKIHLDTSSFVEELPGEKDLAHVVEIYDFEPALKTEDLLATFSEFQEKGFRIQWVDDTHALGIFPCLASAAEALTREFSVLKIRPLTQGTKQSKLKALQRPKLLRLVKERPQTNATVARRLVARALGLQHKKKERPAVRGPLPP
UniProt Q9NTN9, sequence (Q9NTN9 whole entry, looked up): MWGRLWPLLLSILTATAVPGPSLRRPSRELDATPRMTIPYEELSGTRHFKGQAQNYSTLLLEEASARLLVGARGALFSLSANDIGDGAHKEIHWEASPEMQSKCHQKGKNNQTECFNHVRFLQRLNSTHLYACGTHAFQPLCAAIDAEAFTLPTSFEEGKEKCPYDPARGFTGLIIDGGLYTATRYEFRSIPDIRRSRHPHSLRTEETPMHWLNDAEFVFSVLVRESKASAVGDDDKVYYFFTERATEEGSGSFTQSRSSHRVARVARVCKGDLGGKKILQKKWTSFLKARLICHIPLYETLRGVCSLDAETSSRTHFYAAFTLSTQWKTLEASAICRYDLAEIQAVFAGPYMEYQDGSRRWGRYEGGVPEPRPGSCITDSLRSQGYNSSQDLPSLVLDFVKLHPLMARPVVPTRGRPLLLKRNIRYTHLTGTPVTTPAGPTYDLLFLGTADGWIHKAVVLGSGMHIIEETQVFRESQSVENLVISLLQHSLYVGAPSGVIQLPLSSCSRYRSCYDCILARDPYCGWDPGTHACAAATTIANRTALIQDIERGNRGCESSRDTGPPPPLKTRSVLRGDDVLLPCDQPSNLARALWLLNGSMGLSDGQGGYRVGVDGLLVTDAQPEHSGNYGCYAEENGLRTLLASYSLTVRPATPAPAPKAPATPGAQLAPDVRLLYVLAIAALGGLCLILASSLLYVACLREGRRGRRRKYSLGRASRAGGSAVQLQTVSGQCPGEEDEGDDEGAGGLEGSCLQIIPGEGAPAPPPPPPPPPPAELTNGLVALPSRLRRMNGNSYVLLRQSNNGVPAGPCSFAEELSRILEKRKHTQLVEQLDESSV
UniProt P38159, sequence (P38159 whole entry, looked up): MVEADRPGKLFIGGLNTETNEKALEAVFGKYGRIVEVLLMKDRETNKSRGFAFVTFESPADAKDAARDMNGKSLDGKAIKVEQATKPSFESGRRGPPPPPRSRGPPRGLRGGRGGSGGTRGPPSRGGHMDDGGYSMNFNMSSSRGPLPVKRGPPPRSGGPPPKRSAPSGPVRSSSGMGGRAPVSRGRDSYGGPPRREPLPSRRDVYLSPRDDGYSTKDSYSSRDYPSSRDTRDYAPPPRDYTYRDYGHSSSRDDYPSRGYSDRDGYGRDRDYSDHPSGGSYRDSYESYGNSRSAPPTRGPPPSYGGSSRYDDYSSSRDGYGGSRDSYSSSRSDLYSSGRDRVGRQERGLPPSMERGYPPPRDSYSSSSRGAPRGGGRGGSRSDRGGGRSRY
UniProt Q9UKL0, sequence (Q9UKL0 whole entry, looked up): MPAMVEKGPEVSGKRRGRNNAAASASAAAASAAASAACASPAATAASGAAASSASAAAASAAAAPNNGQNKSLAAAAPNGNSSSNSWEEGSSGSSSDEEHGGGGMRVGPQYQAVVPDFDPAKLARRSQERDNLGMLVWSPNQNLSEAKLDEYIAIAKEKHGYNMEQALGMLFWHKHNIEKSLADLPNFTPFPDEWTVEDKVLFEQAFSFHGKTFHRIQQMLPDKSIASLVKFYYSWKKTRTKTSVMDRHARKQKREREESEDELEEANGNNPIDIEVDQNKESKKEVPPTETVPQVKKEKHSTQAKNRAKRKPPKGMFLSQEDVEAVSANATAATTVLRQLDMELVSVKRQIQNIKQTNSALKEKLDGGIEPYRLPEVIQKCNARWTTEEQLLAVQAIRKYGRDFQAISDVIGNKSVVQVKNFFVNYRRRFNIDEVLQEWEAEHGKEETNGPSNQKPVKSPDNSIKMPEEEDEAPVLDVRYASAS
UniProt O75880, sequence (O75880 whole entry, looked up): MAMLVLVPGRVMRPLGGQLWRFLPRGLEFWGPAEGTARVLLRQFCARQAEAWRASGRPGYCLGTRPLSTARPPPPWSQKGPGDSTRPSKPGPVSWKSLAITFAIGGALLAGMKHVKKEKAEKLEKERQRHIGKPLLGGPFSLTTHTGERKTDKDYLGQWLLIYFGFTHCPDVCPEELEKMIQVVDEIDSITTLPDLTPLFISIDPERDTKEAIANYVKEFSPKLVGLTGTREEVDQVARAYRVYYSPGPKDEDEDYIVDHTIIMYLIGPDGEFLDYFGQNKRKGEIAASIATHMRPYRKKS
UniProt Q05823, sequence (Q05823 whole entry, looked up): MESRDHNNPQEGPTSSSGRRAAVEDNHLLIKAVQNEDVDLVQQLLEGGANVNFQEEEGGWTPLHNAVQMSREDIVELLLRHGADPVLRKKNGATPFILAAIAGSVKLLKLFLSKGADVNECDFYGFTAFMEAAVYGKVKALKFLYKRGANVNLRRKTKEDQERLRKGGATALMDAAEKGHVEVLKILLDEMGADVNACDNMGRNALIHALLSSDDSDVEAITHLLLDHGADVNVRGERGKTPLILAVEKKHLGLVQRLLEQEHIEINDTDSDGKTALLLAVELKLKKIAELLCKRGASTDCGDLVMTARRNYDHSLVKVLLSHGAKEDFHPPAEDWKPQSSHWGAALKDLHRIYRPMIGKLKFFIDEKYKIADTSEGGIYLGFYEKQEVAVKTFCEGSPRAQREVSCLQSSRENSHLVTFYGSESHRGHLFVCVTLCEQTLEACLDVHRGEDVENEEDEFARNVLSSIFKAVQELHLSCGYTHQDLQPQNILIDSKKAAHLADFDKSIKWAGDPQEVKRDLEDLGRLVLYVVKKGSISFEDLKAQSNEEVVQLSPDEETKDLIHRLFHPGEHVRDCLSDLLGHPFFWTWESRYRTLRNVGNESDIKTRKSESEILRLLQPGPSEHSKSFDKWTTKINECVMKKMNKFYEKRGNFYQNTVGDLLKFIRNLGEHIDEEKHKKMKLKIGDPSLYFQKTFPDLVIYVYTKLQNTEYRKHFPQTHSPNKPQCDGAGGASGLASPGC
UniProt O43819, sequence (O43819 whole entry, looked up): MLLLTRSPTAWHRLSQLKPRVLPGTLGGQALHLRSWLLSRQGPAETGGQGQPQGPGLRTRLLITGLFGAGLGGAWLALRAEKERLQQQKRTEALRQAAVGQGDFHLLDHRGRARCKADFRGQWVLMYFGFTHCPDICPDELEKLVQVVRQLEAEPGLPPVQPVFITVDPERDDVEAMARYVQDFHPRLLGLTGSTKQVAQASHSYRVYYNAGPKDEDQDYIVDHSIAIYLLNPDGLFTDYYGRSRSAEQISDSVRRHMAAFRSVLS
UniProt O43502, sequence (O43502 whole entry, looked up): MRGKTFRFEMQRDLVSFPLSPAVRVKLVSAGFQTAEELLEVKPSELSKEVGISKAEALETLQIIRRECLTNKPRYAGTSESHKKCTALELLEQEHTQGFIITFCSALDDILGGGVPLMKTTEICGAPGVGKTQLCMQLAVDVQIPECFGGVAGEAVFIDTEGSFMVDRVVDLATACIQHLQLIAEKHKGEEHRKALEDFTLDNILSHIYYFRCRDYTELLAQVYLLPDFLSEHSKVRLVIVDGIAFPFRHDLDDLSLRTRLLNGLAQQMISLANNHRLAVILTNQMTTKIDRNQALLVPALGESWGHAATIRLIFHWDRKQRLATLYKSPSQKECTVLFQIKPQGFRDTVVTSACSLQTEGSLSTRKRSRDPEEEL
UniProt Q8TC12, sequence (Q8TC12 whole entry, looked up): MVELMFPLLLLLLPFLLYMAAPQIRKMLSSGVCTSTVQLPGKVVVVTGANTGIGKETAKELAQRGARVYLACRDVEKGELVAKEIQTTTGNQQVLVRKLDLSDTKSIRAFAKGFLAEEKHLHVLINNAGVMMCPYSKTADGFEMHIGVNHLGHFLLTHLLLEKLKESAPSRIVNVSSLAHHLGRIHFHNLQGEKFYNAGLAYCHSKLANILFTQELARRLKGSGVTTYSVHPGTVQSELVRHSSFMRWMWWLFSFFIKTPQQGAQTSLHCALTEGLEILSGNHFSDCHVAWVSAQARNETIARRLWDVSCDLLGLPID

Consider RNASEL (UniProt Q05823), for which the log2 fold change was -0.005 in test [1]; -0.298 (active) with vorinostat; 0.055 in the test with silmitasertib; -0.021 in test [2]; -0.023 in the test with entospletinib.

Consider RBBP7 (UniProt Q16576), for which the log2 fold change in test [1] is -0.005; with vorinostat, -0.091; with silmitasertib it was 0.033; in test [2] it was -0.167; in the test with entospletinib it was 0.

On to SEMA4G isoform 2 (UniProt Q9NTN9), for which the log2 fold change in test [1] is 0.078; with vorinostat, -0.513 (active); in the test with silmitasertib, 0.172; in test [2], 0.103; in the test with entospletinib, -0.09.

SCO2 (UniProt O43819): the log2 fold change in test [1] is -0.024; in the test with vorinostat, 0.063; in the test with silmitasertib, -0.079; in test [2], 0.017; with entospletinib, 0.053.

With RIOK3 (UniProt O14730), the log2 fold change in test [1] was -0.024; in the test with vorinostat, -0.605 (active); in the test with silmitasertib, -0.017; in test [2] it was -0.024; in the test with entospletinib, -0.004.

Regarding RAPGEF2, A0A2R8YGD3, the log2 fold change in test [1] is -0.041; in the test with vorinostat, 0.2; in the test with silmitasertib, -0.007; in test [2] it was 0.015; in the test with entospletinib, -0.046.

Take RBBP8 isoform 2 (UniProt Q99708): the log2 fold change was -0.035 in test [1]; 0.076 in the test with vorinostat; -0.13 with silmitasertib; -0.028 in test [2]; -0.002 with entospletinib.

S100A6 (UniProt P06703): the log2 fold change in test [1] is 0.064; with vorinostat, 0.136; in the test with silmitasertib, -0.036; in test [2], -0.071; with entospletinib, -0.005.

With RCOR1 (UniProt Q9UKL0), the log2 fold change was 0.034 in test [1]; -0.184 with vorinostat; -0.014 in the test with silmitasertib; -0.011 in test [2]; 0.009 with entospletinib.

Regarding RAD51C (UniProt O43502), the log2 fold change in test [1] is 0.023; with vorinostat, -0.386 (active); with silmitasertib it was -0.003; in test [2] it was -0.015; with entospletinib, 0.065.

As to RINT1 (UniProt Q6NUQ1), the log2 fold change in test [1] is 0.078; with vorinostat, -0.321 (active); with silmitasertib, 0.038; in test [2], 0.034; with entospletinib it was -0.089.

As for R3HCC1 (UniProt Q9Y3T6), the log2 fold change in test [1] is 0.045; with vorinostat, -0.259 (active); in the test with silmitasertib, -0.036; in test [2], -0.002; with entospletinib, 0.067.

For RPL8 (UniProt P62917), the log2 fold change in test [1] is -0.041; with vorinostat, 0.12; with silmitasertib, 0; in test [2], 0.089; with entospletinib it was -0.006.

As for RALGAPA1 isoform 6 (UniProt Q6GYQ0), the log2 fold change in test [1] is 0.047; in the test with vorinostat, 0.034; with silmitasertib, -0.054; in test [2], -0.027; with entospletinib it was -0.022.

In the case of RAB3IL1 (UniProt Q8TBN0), the log2 fold change is -0.006 in test [1]; -0.268 (active) with vorinostat; 0.025 with silmitasertib; 0.07 in test [2]; 0.015 with entospletinib.

Regarding RAB6D (UniProt Q53S08), the log2 fold change in test [1] was -0.012; in the test with vorinostat it was 0.151; with silmitasertib it was -0.02; in test [2] it was -0.011; in the test with entospletinib, -0.01.

Turning to RPS6KA5 (UniProt O75582), the log2 fold change in test [1] was -0.025; in the test with vorinostat it was -0.189; in the test with silmitasertib, 0.034; in test [2], -0.303; in the test with entospletinib it was -0.007.

For SCO1 (UniProt O75880), the log2 fold change is 0.022 in test [1]; 0.149 with vorinostat; -0.067 with silmitasertib; -0.052 in test [2]; 0 in the test with entospletinib.

Turning to RDH11 (UniProt Q8TC12), the log2 fold change was 0.008 in test [1]; 0.038 in the test with vorinostat; 0.022 with silmitasertib; -0.047 in test [2]; 0.014 with entospletinib.

Take RBMX (UniProt P38159): the log2 fold change was -0.043 in test [1]; 0.065 with vorinostat; 0.048 with silmitasertib; -0.022 in test [2]; 0.008 with entospletinib.

For the target RFC3 (UniProt P40938), the log2 fold change is -0.01 in test [1]; -0.365 (active) with vorinostat; 0.035 with silmitasertib; 0.006 in test [2]; 0.018 with entospletinib.

For RBM8A (UniProt Q9Y5S9), the log2 fold change was -0.113 in test [1]; 0.103 in the test with vorinostat; 0.042 in the test with silmitasertib; -0.046 in test [2]; -0.019 with entospletinib.

With RPL27 (UniProt P61353), the log2 fold change in test [1] was 0.014; with vorinostat, 0.129; in the test with silmitasertib, 0.03; in test [2] it was 0.013; with entospletinib, 0.009.

As for RBM22 (UniProt Q9NW64), the log2 fold change was 0.024 in test [1]; -0.23 (active) with vorinostat; 0 in the test with silmitasertib; -0.053 in test [2]; -0.023 with entospletinib.
